Inconclusive results are not listed. The source made the active and inactive calls. How the source made its calls: active means hit-call score of the fitted dose curve at least 0.9, where 1 is the maximum; inconclusive means response in the unintended direction; inactive means score below 0.9.

Sequence of human RAR-related Orphan Receptor beta (RORb), RORB (gene 6096) (Q92753 whole entry, looked up, the tested form may be a part): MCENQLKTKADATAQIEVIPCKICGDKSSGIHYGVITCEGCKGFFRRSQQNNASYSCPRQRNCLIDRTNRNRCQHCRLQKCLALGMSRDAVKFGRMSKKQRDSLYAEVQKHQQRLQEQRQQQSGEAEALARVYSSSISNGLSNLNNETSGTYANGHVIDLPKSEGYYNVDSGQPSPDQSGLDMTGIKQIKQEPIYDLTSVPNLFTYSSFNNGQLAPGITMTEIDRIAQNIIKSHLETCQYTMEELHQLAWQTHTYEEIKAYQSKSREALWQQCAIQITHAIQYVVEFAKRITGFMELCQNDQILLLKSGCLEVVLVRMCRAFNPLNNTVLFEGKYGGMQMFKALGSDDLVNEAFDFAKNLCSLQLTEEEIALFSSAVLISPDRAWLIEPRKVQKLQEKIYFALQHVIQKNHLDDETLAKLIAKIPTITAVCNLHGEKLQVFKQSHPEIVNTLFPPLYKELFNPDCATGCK

In the first experiment the target is human Retinoic Acid Receptor gamma (RARg), RARG (gene 5916) (UniProt P13631). The experiment is described as follows: ATG_RARg_TRANS: Attagene TRANS-FACTORIAL HepG2 Assay for human Retinoic Acid Receptor gamma (RARg) (AID 2283009). The method, boiled down: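 HepG2, RARg-GAL4 TRANS system, 24 h exposure; reporter mRNA by RT-PCR + CE fluorescence; increase over DMSO.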
Sequence of human Retinoic Acid Receptor gamma (RARg), RARG (gene 5916) (P13631 whole entry, looked up, the tested form may be a part): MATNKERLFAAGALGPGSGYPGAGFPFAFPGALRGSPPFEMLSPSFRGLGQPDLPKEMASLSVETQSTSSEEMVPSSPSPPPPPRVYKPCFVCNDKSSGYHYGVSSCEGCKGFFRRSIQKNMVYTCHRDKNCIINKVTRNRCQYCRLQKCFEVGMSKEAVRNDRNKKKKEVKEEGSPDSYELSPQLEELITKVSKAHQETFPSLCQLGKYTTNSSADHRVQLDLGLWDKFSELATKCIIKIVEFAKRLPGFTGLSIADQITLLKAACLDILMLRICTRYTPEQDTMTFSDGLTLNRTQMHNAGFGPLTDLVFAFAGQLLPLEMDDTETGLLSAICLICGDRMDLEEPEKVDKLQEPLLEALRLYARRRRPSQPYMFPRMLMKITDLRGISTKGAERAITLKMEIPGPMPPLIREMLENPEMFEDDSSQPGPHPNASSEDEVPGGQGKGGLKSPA
On to `CCCCOCC(C)O` (stereo not drawn), for which the outcome was inactive.
The same measure, in the same setting: in the case of `O=C(Cl)c1ccc(C(=O)Cl)cc1` it was “inactive”; in that of `CC1(C)[C@@H]2CC[C@@]1(C)C(=O)C2`, “inactive”; in that of `N=C1C=CC(=C(c2ccc(N)cc2)c2ccc(N)cc2)C=C1`, “inactive”.
With `C=C(C)C1CC=C(C)CC1` (stereo not drawn), the molecule was called inactive.
On the same count and under the same terms, to `CC(=O)CC(=O)Nc1ccccc1C` belongs “inactive”.
On the same count and under the same terms, in the case of `CCOc1ccc(NC(N)=O)cc1` it was “inactive”.
Still for that read-out and setting: to `CCCC(CC)c1ccccc1` (stereo not drawn) belongs “inactive”; to `CCCCCCCC(=O)OCC`, “inactive”; to `CCc1cccc(CC)c1`, “inactive”.

A further experiment addresses human RAR-related Orphan Receptor beta (RORb), RORB (gene 6096) (UniProt Q92753). The experiment is described as follows: ATG_RORb_TRANS: Attagene TRANS-FACTORIAL HepG2 Assay for human RAR-related Orphan Receptor beta (RORb) (AID 2283010). An outline of the steps:
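In this TRANS-format test, human HepG2 cells express chimeric NR-Gal4 fusion proteins driving GAL4-UAS reporters. After 24 h dosing, reporter transcripts are measured by fluorescent RT-PCR/capillary electrophoresis, with DMSO as negative control.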
Turning to `O=C(Cl)c1ccc(C(=O)Cl)cc1`, the molecule was called inactive.
As for `Cc1c(C(=O)c2c[nH]n(C)c2=O)ccc(S(C)(=O)=O)c1C1=NOCC1`, the molecule was called inactive.
Turning to `NNS(=O)(=O)c1ccc(Oc2ccc(S(=O)(=O)NN)cc2)cc1`, the molecule was classed as inactive.
The same measure, in the same setting: to `CC(=O)CC(=O)Nc1ccccc1C` belongs “inactive”; to `CCOc1ccc(NC(N)=O)cc1`, “inactive”.
For `CC(C)(C)N`, the molecule was called inactive.
Still for that read-out and setting: to `C=C(C)[C@@H]1CC=C(C)CC1` belongs “inactive”.
The same measure, in the same setting: in the case of `C=CC(=O)OCCCCCCCCCC` it was “inactive”.

Values taken from PubChem BioAssay (EPA / NIEHS).
